In the supplement of paper PMC13380429:

Assays:
[1] = test system: Vero E6 infected with SARS-CoV-2; experiment: morphology score (similarity to uninfected cells); higher = more like uninfected cells; details: 24 h
[2] = test system: Vero E6 infected with SARS-CoV-2; experiment: SARS-CoV-2 infection rate relative to infected DMSO; higher = more infection, active = 60 or less; details: 24 h

## Nc1ncnc2c1ncn2[C@H]1CC[C@@H](CO)O1 [dideoxyadenosine] (10 µM)
[1]
  morphology score: 0.103
[2]
  SARS-CoV-2 infection rate: 99% (inactive)

## Cc1ccccc1-n1c(CF)nc2ccc(N)cc2c1=O [afloqualone] (10 µM)
[1]
  morphology score: 0.166
[2]
  SARS-CoV-2 infection rate: 96% (inactive)

## O=c1c(-c2ccc(O)cc2)coc2cc(O)cc(O)c12 [genistein] (10 µM)
[1]
  morphology score: -0.211
[2]
  SARS-CoV-2 infection rate: 119% (inactive)

## c1cc(-c2cnn3cc(-c4ccc(OCCN5CCCCC5)cc4)cnc23)ccn1 [dorsomorphin] (0.833333 µM)
[1]
  morphology score: 0.321
[2]
  SARS-CoV-2 infection rate: 96.5% (inactive)

## O=c1[nH]c2ccccc2n1CCCN1CCN(C(c2ccccc2)c2ccccc2)CC1 [oxatomide] (10 µM)
[1]
  morphology score: -0.0451
[2]
  SARS-CoV-2 infection rate: 106% (inactive)

## CC(C)Cc1ccc(C(C)C(=O)NO)cc1 (centres undefined) [ibuproxam] (10 µM)
[1]
  morphology score: 0.234
[2]
  SARS-CoV-2 infection rate: 93.5% (inactive)

## CCC1(CC)C(=O)C=CNC1=O [pyrithyldione] (10 µM)
[1]
  morphology score: -0.0471
[2]
  SARS-CoV-2 infection rate: 107% (inactive)

## OCCn1cc(-c2cnc3nnn(Cc4ccc5ncccc5c4)c3n2)cn1 (10 µM)
[1]
  morphology score: -0.0332
[2]
  SARS-CoV-2 infection rate: 99% (inactive)

## COc1ccc(C(=O)C2CCN(CC(=O)N(Cc3nc4c(c(=O)[nH]3)COCC4)CC3CC3)CC2)cc1 (10 µM)
[1]
  morphology score: 0.165
[2]
  SARS-CoV-2 infection rate: 102% (inactive)

## Cc1ccc(Cl)c(OC[C@H](O)CNC(C)C)c1 [1-(2-chloro-5-methylphenoxy)-3-(isopropylamino)-2-propanol] (10 µM)
[1]
  morphology score: 0.0769
[2]
  SARS-CoV-2 infection rate: 95.5% (inactive)

## CCCc1c(OCCCOc2ccc(OCC(=O)O)cc2)ccc(C(C)=O)c1O (10 µM)
[1]
  morphology score: 0.0635
[2]
  SARS-CoV-2 infection rate: 106% (inactive)

## Cc1nnc2n1-c1sc(CCC(=O)N3CCOCC3)cc1C(c1ccccc1Cl)=NC2 [apafant] (10 µM)
[1]
  morphology score: -0.0825
[2]
  SARS-CoV-2 infection rate: 112% (inactive)

## COc1ccc(NS(=O)(=O)c2ccc(/N=N/c3ccc(O)c(C(=O)O)c3)cc2)nn1 [salazodine] (10 µM)
[1]
  morphology score: 0.0596
[2]
  SARS-CoV-2 infection rate: 113% (inactive)

## Oc1ccc2c(c1)CC[C@H](c1ccccc1)[C@@H]2c1ccc(OCCN2CCCC2)cc1 [lasofoxifene] (0.833333 µM)
[1]
  morphology score: 0.106
[2]
  SARS-CoV-2 infection rate: 97% (inactive)

## COc1cc(OC2CCN(C)CC2)ccc1Nc1ncc2c(n1)n(C1CCCC1)c(=O)n2C (0.833333 µM)
[1]
  morphology score: 0.126
[2]
  SARS-CoV-2 infection rate: 98% (inactive)

## O=C(O)CNC(=O)C(CS)Cc1ccccc1 (centres undefined) [thiorphan] (10 µM)
[1]
  morphology score: 0.106
[2]
  SARS-CoV-2 infection rate: 98.5% (inactive)

## Clc1ccc(C(Cn2ccnc2)OCc2csc3c(Cl)cccc23)c(Cl)c1 (centres undefined) [sertaconazole] (10 µM)
[1]
  morphology score: 0.201
[2]
  SARS-CoV-2 infection rate: 104% (inactive)

## Cc1occc(=O)c1[O-].Cc1occc(=O)c1[O-].[O]=[V+2] [bis(maltolato)oxovanadium(IV)] (10 µM)
[1]
  morphology score: -0.461
[2]
  SARS-CoV-2 infection rate: 106% (inactive)

## CC[C@H](C)[C@H](N)C1=N[C@H](C(=O)N[C@@H](CC(C)C)C(=O)N[C@H](CCC(=O)[O-])C(=O)N[C@H](C(=O)N[C@H]2CCCCNC(=O)[C@H](CC(N)=O)NC(=O)[C@@H](CC(=O)[O-])NC(=O)[C@H](Cc3cnc[nH]3)NC(=O)[C@@H](Cc3ccccc3)NC(=O)[C@H]([C@@H](C)CC)NC(=O)[C@@H](CCCN)NC2=O)[C@@H](C)CC)CS1.[Zn+2] [bacitracin-zinc] (10 µM)
[1]
  morphology score: -0.0221
[2]
  SARS-CoV-2 infection rate: 108% (inactive)

## CCc1nn(CCCN2CCN(c3cccc(Cl)c3)CC2)c(=O)n1CCOc1ccccc1 [nefazodone] (10 µM)
[1]
  morphology score: 0.0652
[2]
  SARS-CoV-2 infection rate: 106% (inactive)

## CN[C@@H](C)CC1CCCCC1 [propylhexedrine] (10 µM)
[1]
  morphology score: -0.0197
[2]
  SARS-CoV-2 infection rate: 110% (inactive)

## C[S+]([O-])c1ccc(-c2nc(-c3ccc(F)cc3)c(-c3ccncc3)[nH]2)cc1 (centres undefined) (10 µM)
[1]
  morphology score: 0.0867
[2]
  SARS-CoV-2 infection rate: 95% (inactive)

## COc1ccc(Cc2cnc(N)nc2N)cc1OC [diaveridine] (10 µM)
[1]
  morphology score: 0.191
[2]
  SARS-CoV-2 infection rate: 101% (inactive)

## O=C(N[C@H]1CN2CCC1CC2)c1cc2cccc(Cl)c2s1 (10 µM)
[1]
  morphology score: 0.352
[2]
  SARS-CoV-2 infection rate: 86.5% (inactive)

## COc1ccc(Cl)c(Nc2nc3ccccc3nc2NS(=O)(=O)c2cccc(NC(=O)C(C)(C)N)c2)c1 [pilaralisib] (10 µM)
[1]
  morphology score: 0.0424
[2]
  SARS-CoV-2 infection rate: 103% (inactive)

## COc1cc(C(=S)N2CCOCC2)ccc1O [vanitiolide] (10 µM)
[1]
  morphology score: 0.152
[2]
  SARS-CoV-2 infection rate: 102% (inactive)

## CC1=C(C(=O)OC2CCCCC2)C(c2ccc([N+](=O)[O-])cc2)C2=C(CC(C)(C)CC2=O)N1 (centres undefined) (0.833333 µM)
[1]
  morphology score: -0.0965
[2]
  SARS-CoV-2 infection rate: 104% (inactive)
